From PubChem BioAssay AID763 (NMMLSC, 2007)

target: fMet-Leu-Phe receptor (Homo sapiens) (UniProt P21462); assay: human FPR1 ligand displacement single-point test – cell-based, single concentration, selectivity assay for FPRL1 ligand SAR project, SAR follow-up (AID 763); conditions: FPR1-expressing cells, fluorescent ligand binding inhibition, hits give high values; at 5.4 µM unless noted
Sequence (P21462 whole entry, looked up): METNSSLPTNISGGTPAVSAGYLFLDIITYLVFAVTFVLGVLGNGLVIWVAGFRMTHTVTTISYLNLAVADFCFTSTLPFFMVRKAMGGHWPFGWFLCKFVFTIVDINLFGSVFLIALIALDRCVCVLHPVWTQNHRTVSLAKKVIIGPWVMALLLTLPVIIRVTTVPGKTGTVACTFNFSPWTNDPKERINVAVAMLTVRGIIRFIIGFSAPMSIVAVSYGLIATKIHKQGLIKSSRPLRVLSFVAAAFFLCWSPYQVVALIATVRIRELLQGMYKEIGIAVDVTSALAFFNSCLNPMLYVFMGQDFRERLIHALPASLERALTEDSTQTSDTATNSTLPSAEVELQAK

inhibition, inactive:
COc1ccc(-c2cn3cccnc3n2)cc1NC(=O)C(C)(C)C 1.9% [at 6.9 µM]
COc1ccc(-c2cn3cccnc3n2)cc1NC(=O)C1CCCC1 6.6% [at 6.6 µM]
O=C(O)CCC(=O)N1CCN(c2nc(-c3ccccc3)c3cc(Br)ccc3n2)CC1 -0.5% [at 4.7 µM]
Cc1ccc2nc(N3CCN(c4ccccc4)CC3)nc(-c3ccccc3)c2c1 0.6% [at 5.8 µM]
Clc1ccc2nc(N3CCN(c4ccccc4)CC3)nc(-c3ccccc3)c2c1 1.7% [at 5.5 µM]
CCOC(=O)N1CCN(c2nc(-c3ccccc3)c3ccccc3n2)CC1 3.6% [at 6.1 µM]
COc1ccc(-c2cn3cccnc3n2)cc1NC(=O)c1cccc(F)c1 -0.9% [at 6.1 µM]
COc1cccc(-c2cc(C(F)(F)F)nc(N3CCN(c4ccc(F)cc4)CC3)n2)c1 1.7% [at 5.1 µM]
COc1ccccc1-c1cc(C(F)(F)F)nc(N2CCN(c3ccc(F)cc3)CC2)n1 -2.5% [at 5.1 µM]
O=C(c1ccccc1)N1CCN(c2nc(-c3ccccc3)c3cc([N+](=O)[O-])ccc3n2)CC1 -6% [at 5.1 µM]
N#Cc1cc(-c2ccccc2)nc(N2CCN(c3ccccc3)CC2)n1 -6% [at 6.5 µM]
COc1cc(OC)cc(C(=O)Nc2cc(-c3cn4cccnc4n3)ccc2OC)c1 4.4% [at 5.5 µM]
COc1ccc(-c2nc(N3CCN(C)CC3)[nH]c(=O)c2C#N)cc1 -1.7% [at 6.8 µM]
O=C(O)/C=C\C(=O)N1CCN(c2nc(-c3ccccc3)c3cc(Br)ccc3n2)CC1 -5.7% [at 4.8 µM]
COc1ccc(-c2cc(C(F)(F)F)nc(N3CCN(Cc4ccccc4)CC3)n2)cc1OC 4.7% [at 4.9 µM]
CCN1CCN(c2nc(-c3cccc(Cl)c3)c3c(n2)-c2ccccc2OC3)CC1 -9.4% [at 5.5 µM]
Brc1ccc2nc(N3CCN(c4ccccc4)CC3)nc(-c3ccccc3)c2c1 0.6% [at 5 µM]
COc1ccc(-c2cn3cccnc3n2)cc1NC(=O)COc1ccc(Cl)cc1 -3.3%
CCOC(=O)N1CCN(c2nc(-c3ccccc3)cc(C(F)(F)F)n2)CC1 1.5% [at 5.8 µM]
CCC(CC)C(=O)Nc1cc(-c2cn3cccnc3n2)ccc1OC -5.9% [at 6.6 µM]
COc1ccc(C(=O)Nc2cc(-c3cn4cccnc4n3)ccc2OC)cc1 3.4% [at 5.9 µM]
FC(F)(F)c1nc(N2CCN(Cc3ccccc3)CC2)nc2c1CCCCC2 0.9% [at 5.7 µM]
COc1ccc(-c2cn3cccnc3n2)cc1NC(=O)c1ccc(C(C)(C)C)cc1 5.7% [at 5.6 µM]
COc1ccc(-c2cn3cccnc3n2)cc1NC(=O)CCCc1ccccc1 -0.5% [at 5.8 µM]
COc1ccc(-c2cc(C(F)(F)F)nc(N3CCN(Cc4ccccc4)CC3)n2)cc1 -2.6% [at 5.2 µM]
COc1cccc(C(=O)Nc2cc(-c3cn4cccnc4n3)ccc2OC)c1 1% [at 5.9 µM]
COc1ccc(-c2cn3cccnc3n2)cc1NC(=O)c1ccc(F)c(F)c1 -1.7% [at 5.8 µM]
FC(F)(F)c1cc(-c2ccco2)nc(N2CCN(C(c3ccccc3)c3ccccc3)CC2)n1 0.5% [at 4.8 µM]
O=C(c1ccccc1Cl)N1CCN(c2nc(-c3ccccc3)c3cc(Cl)ccc3n2)CC1 -3.1% [at 4.8 µM]
Clc1cccc(-c2nc(N3CCN(C4CCCCC4)CC3)nc3c2COc2ccccc2-3)c1 -4.5% [at 4.8 µM]
COc1ccccc1-c1cc(C(F)(F)F)nc(N2CCN(c3ccccc3)CC2)n1 -10.8%
Fc1ccc(-c2cc(C(F)(F)F)nc(N3CCN(c4ccc(F)cc4)CC3)n2)cc1 -2% [at 5.3 µM]
Cc1ccc(-c2cc(C(F)F)nc(N3CCN(c4cccc(Cl)c4)CC3)n2)cc1 2.7%
